Screen size: about 91,000 compounds; about 40 (0.04%) were called active. Rule as the data show it: active = activation above about 37%; inactive = the rest. Only a sample is shown.
These molecules were tested against Bifunctional epoxide hydrolase 2 (Homo sapiens) (UniProt P34913) (assay: sEH enzyme activity enhancers – biochemical, human sEH, primary screen (AID 717)). Conditions: purified human sEH enzymatic activity, activator screen; at 2 µM; active compounds read high.
Sequence of Bifunctional epoxide hydrolase 2 (Homo sapiens) (P34913 whole entry, looked up): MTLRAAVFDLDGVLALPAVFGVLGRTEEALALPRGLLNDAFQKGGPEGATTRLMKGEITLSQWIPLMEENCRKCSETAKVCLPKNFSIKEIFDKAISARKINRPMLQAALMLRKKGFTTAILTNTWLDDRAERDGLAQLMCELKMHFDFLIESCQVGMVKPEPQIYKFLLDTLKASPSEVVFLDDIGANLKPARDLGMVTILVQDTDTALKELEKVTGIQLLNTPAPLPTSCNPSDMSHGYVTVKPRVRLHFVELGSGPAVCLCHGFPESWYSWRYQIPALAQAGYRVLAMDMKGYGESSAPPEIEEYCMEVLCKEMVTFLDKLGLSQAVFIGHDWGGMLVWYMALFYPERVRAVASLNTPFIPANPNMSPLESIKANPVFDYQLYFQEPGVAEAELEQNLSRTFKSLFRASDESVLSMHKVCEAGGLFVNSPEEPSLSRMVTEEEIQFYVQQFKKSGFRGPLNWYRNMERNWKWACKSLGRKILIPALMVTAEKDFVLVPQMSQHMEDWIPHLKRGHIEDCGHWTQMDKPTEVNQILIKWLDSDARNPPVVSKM

activation, inactive:
Cc1nc(SCC(=O)N2CC(=O)Nc3ccccc32)c2c(C)c(C)sc2n1 -1.1%
COc1ccc(Cc2nnc(SCC(=O)c3cccc([N+](=O)[O-])c3)n2C)cc1 16.7%
O=C(Nc1ccc2c(c1)OCCO2)c1ccc(Cl)c(S(=O)(=O)N2CCCCC2)c1 -77.7%
CCCCNC(=O)C(=O)c1ccccc1NC(C)=O -0.9%
CC(C)(CCl)C(=O)Nc1ccc(Sc2ccc(F)cc2)cc1 -29.2%
O=C(CCNS(=O)(=O)c1ccccc1C(F)(F)F)NCc1ccc2c(c1)OCO2 3.4%
COCCCNCC(=O)Nc1sc(C)c(C)c1C(=O)OC -1%
Cc1ccc(CNC(=O)C2CC(c3ccccc3[N+](=O)[O-])=NO2)o1 (stereo not given) 1.1%
Cc1c(NC(=O)CCCOc2ccccc2)cccc1[N+](=O)[O-] -9.6%
CCC(C)n1c(-c2cc(OC)c(OC)c(OC)c2)nc2nc3ccccc3nc21 (stereo not given) 0.8%
COc1cc(C(=S)N2CCOCC2)cc(OC)c1OC(=O)c1cc([N+](=O)[O-])c(C)c([N+](=O)[O-])c1 -3.8%
COc1ccc(/C=C(/NC(=O)c2ccc(C)cc2)c2nc3ccccc3[nH]2)cc1OC 4.1%
O=C(O)c1ccccc1-c1ccccc1C(=O)Nc1cccc2ccccc12 6.9%
O=C(Nc1nnc(CCOCCOCCc2nnc(NC(=O)c3ccco3)s2)s1)c1ccco1 -12%
CCn1c(SCc2ccc(C)cc2)nnc1-c1nn(-c2ccccc2)ccc1=O 17.2%
CC(Oc1ccc(F)cc1F)C(=O)/C=C/N(C)C (stereo not given) 0.5%
CCOC(=O)C1=C(C)Nc2sc(C(=O)c3ccc(Br)cc3)c(N)c2C1c1ccc(C(=O)OC)cc1 (stereo not given) -3.6%
Cc1cc([N+](=O)[O-])c(NC2CCCCC2)c([N+](=O)[O-])c1 3.5%
O=C(NCCc1ccccn1)c1cc(C(=O)C2CCCCC2)c[nH]1 9.3%
CC(C)c1cc(C(N)=O)c(NC(=O)c2cccc(COc3ccc(Br)cc3)c2)s1 -3.7%
Cc1ccc(NC(=S)NC2CCCC2)cc1 -29.3%
COC(=O)c1ccccc1OCC(=O)N1CCN(c2ccc(Cl)cc2)CC1 -44.9%
C=CCNc1cnn(-c2ccc(C)cc2)c(=O)c1Cl 0.5%
CCc1cccc2c(C=C(C#N)C#N)cn(CC(=O)N3CCCCC3)c12 5%
COCCCn1c(SCc2cccc(OC)c2)nc2cc(OC)c(OC)cc2c1=N -5.2%
